The values that follow come from PubChem BioAssay (EPA / NIEHS).

For orientation: AC50 means the concentration giving half of the maximal activity seen.

Some structures have more than one record in an assay (separate samples or runs), and their calls can disagree. The source made the active and inactive calls. How the source made its calls: active means hit-call score of the fitted dose curve at least 0.9, where 1 is the maximum; inactive means score below 0.9.

A short description of experiment [1]: ATG_M_06_CIS: Attagene CIS-FACTORIAL HepG2 Assay for M06 Transcription Factor (Internal Marker) (AID 2282950). Conditions: HepG2 Attagene CIS-FACTORIAL M06 internal marker reporter; actives raise or lower the signal. The procedure, abridged:
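Fluorescence-labelled RT-PCR products from cis-promoter reporter units, cut with HpaI and resolved by capillary electrophoresis, give the signal. Cells are human HepG2, dosed for 24 h. Serves as background control, fitted relative to DMSO.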

Experiment [2] concerns the target Hypoxia-inducible factor 1-alpha (Homo sapiens) (UniProt Q16665). Description: ATG_HIF1a_CIS: Attagene CIS-FACTORIAL HepG2 Assay for human Hypoxia Inducible Factor 1 (HIF1A) (AID 2282951). Particulars: HepG2 Attagene cis-factorial HIF1a reporter transcription; actives raise or lower the signal. The procedure, abridged:
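Measures endogenous transcription-factor activity through cis-regulated reporter mRNA in HepG2. Cells dosed 24 h; transcripts quantified by RT-PCR with 6-FAM-labelled products separated by capillary electrophoresis; DMSO serves as negative control.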

The target of experiment [3] is Hepatocyte nuclear factor 6 (Homo sapiens) (UniProt Q9UBC0). As to the kind of experiment: ATG_HNF6_CIS: Attagene CIS-FACTORIAL HepG2 Assay for human Hepatocyte Nuclear Factor 6 (HNF6) (AID 2282952). Particulars: HepG2 Attagene cis-factorial HNF6 reporter transcription; actives raise or lower the signal. In short, it runs like this:
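Readout: fluorescent reporter-transcript fragments resolved by capillary electrophoresis after RT-PCR, reflecting endogenous factor activity in transfected HepG2. Exposure 24 h. Gain or loss of signal fitted bidirectionally against DMSO.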

The nature of experiment [4]: ATG_MRE_CIS: Attagene CIS-FACTORIAL HepG2 Assay for human Metal Responsive Element (MRE) (AID 2282954). Conditions: HepG2 MRE cis-reporter transcription, Attagene multiplex; actives raise or lower the signal. In short, it runs like this:
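Measured here is mRNA induction from an MRE cis-element reporter in HepG2 after 24 h, quantified by fluorescence of labelled RT-PCR products on capillary electrophoresis; gain- and loss-of-signal fits use DMSO as baseline.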

Experiment [5] concerns the target Paired box protein Pax-6 (Homo sapiens) (UniProt P26367). As to the kind of experiment: ATG_Pax6_CIS: Attagene CIS-FACTORIAL HepG2 Assay for human Paired Box 6 (PAX6) (AID 2282956). Particulars: HepG2 CIS-FACTORIAL PAX6 reporter transcription, RNA readout; actives raise or lower the signal. The procedure, abridged:
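Readout: reporter transcript fluorescence after RT-PCR and capillary electrophoresis. Cells: HepG2, transiently transfected with cis-regulated MRTUs. Exposure 24 h. Gain or loss of signal fitted bidirectionally relative to DMSO.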

Experiment [6] in a line: ATG_PXRE_CIS: Attagene CIS-FACTORIAL HepG2 Assay for human Pregnane X Receptor Element (PXRE) (AID 2282957). Conditions: HepG2 Attagene CIS-FACTORIAL PXRE reporter, mRNA; actives raise or lower the signal. In short, it runs like this: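 Read-out: fluorescence of reporter-specific RT-PCR products resolved by capillary electrophoresis, fitted bidirectionally relative to DMSO. Human HepG2 liver cells carried transfected cis-promoter reporter units and were exposed to chemicals for 24 h.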

Experiment [7] is described as follows: ATG_PPRE_CIS: Attagene CIS-FACTORIAL HepG2 Assay for human Peroxisome Proliferator-activated Response Element (PPRE) (AID 2282958). Conditions: HepG2 PPRE cis-element reporter, Attagene transcription factor profiling; actives raise or lower the signal. The procedure, abridged:
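Cells are first transfected transiently with the multiplexed reporter library, then dosed for 24 h. Total RNA is reverse-transcribed, amplified, fluorescently end-labeled and HpaI-cut before capillary electrophoresis; activity is fitted bidirectionally against DMSO controls.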

Experiment [8] addresses Heat shock factor protein 1 (Homo sapiens) (UniProt Q00613). As to the kind of experiment: ATG_HSE_CIS: Attagene CIS-FACTORIAL HepG2 Assay for human Heat Shock Transcription Factor 1 (HSE) (AID 2282953). Particulars: HepG2 HSE cis-reporter, Attagene RNA transcription; actives raise or lower the signal. In short, it runs like this:
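After a 24 h incubation with test chemical, transfected HepG2 cells were harvested for RNA; reporter transcripts were measured by RT-PCR and capillary electrophoresis. Values reflect gain or loss of signal relative to DMSO.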

Experiment [9] can be described thus: ATG_PBREM_CIS: Attagene CIS-FACTORIAL HepG2 Assay for human Phenobarbital-responsive Enhancer Module (PBREM) (AID 2282955). Particulars: HepG2 PBREM cis-reporter, Attagene multiplexed transcription; actives raise or lower the signal. In short, it runs like this: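 Fluorescence of labelled reporter cDNA fragments, resolved by capillary electrophoresis, gives mRNA induction in transfected HepG2 cells treated for 24 h; DMSO serves as negative control and baseline.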

Chain of Hypoxia-inducible factor 1-alpha (Homo sapiens) (Q16665 whole entry, looked up): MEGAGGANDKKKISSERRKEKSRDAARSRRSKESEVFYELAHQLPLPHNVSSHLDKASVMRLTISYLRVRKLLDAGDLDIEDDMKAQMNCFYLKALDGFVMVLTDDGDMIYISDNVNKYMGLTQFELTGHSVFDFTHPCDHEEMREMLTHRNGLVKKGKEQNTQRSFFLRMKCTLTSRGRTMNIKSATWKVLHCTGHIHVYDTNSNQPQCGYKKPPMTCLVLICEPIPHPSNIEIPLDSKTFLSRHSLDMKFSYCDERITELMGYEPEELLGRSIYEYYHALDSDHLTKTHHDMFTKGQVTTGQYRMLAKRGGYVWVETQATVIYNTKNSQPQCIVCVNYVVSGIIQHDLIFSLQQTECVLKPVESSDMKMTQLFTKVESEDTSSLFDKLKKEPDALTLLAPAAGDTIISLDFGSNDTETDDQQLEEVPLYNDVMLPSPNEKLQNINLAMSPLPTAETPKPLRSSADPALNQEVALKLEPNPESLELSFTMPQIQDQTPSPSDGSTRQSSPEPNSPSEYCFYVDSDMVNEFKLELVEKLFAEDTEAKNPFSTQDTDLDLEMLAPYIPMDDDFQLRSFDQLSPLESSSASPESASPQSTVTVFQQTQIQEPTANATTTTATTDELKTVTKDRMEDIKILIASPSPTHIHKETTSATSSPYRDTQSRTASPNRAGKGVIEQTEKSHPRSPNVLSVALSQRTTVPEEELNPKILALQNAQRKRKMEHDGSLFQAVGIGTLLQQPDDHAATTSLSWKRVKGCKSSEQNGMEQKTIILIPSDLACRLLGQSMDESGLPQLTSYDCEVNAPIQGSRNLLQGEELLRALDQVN
Chain of Paired box protein Pax-6 (Homo sapiens) (P26367 whole entry, looked up): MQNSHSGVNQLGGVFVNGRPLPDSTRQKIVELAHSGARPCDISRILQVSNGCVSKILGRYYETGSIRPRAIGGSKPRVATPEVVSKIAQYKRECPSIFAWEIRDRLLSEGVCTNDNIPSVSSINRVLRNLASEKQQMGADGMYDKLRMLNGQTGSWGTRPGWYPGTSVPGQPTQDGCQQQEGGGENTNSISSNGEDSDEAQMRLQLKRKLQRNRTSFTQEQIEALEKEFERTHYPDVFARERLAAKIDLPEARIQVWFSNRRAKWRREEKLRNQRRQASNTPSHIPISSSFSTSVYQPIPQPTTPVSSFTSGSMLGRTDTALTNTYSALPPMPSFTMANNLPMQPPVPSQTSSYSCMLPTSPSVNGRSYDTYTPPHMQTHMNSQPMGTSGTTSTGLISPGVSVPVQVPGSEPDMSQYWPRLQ
Chain of Heat shock factor protein 1 (Homo sapiens) (Q00613 whole entry, looked up): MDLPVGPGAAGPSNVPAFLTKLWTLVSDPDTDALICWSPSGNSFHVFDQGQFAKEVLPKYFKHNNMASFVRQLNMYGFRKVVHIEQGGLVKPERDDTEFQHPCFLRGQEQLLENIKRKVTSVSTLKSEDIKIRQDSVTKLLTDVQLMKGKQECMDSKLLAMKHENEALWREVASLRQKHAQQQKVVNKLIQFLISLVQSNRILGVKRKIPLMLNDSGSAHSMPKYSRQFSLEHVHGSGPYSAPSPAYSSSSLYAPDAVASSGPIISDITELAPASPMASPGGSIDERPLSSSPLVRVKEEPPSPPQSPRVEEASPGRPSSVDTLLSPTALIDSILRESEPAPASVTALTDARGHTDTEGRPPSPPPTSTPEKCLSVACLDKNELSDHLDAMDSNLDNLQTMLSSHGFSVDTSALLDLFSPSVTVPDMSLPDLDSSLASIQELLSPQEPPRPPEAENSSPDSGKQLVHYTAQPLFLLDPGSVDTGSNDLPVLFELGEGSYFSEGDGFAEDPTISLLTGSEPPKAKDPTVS
Chain of Hepatocyte nuclear factor 6 (Homo sapiens) (Q9UBC0 whole entry, looked up, the tested form may be a part): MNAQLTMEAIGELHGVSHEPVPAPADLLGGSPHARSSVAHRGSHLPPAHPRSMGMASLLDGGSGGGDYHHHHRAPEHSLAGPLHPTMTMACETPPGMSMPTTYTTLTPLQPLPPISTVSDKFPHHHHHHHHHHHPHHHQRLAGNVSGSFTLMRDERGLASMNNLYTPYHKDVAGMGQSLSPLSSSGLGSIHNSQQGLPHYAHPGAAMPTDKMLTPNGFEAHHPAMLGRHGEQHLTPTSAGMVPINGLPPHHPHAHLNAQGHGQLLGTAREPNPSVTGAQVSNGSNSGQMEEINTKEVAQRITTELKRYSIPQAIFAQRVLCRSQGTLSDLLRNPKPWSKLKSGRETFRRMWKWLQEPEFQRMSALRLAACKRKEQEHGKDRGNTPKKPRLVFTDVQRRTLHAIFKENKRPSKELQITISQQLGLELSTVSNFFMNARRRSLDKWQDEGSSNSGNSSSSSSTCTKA

As to `CC(c1ccccc1)(c1ccc(O)cc1)c1ccc(O)cc1`, the compound was classed as inactive in experiment [1], in [2], in experiment [3] and in experiment [7]. For the same compound, the results for the AC50 in experiment [4], in experiment [5] and in [6] were 16.3 µM (active), 17.8 µM (active) and 2.92 µM (active), respectively.
Regarding `CC(C)(C1CCC(O)CC1)C1CCC(O)CC1` (stereo not given), the compound was classed as inactive in [1], in [2], in experiment [3], in [8] and in experiment [5]. Besides, the AC50 in experiment [6] was 35.3 µM (active).
In the case of `CC[N+](CC)(CC)CC`, the result in experiment [1], in [2], in experiment [3], in experiment [4], in experiment [9] and in [5] was inactive. The outcome in [6] and in experiment [7] was inactive.
On to `O=c1[nH]c(=O)n(Cl)c(=O)n1Cl`, for which the call in experiment [1], in [2], in [3], in experiment [8], in experiment [4] and in [5] was inactive.
On to `CN(N=O)c1ccc([N+](=O)[O-])cc1`, for which the compound was classed as inactive in [1], in experiment [2], in [3], in experiment [8], in [4] and in experiment [9]. Further, the compound was called inactive in [5] and in experiment [7]. Also, in [6], the AC50 is 18.6 µM (active).
`Oc1cc(Cl)c(Cl)cc1Cl`: the result in experiment [1], in experiment [2], in [3] and in experiment [8] was inactive. The AC50 is 63 µM (active) in [4], 54 µM (active) in [5] and 25.8 µM (active) in [6].
As for `O=C(O)COc1cc(Cl)c(Cl)cc1Cl`, the result in experiment [1], in [2], in experiment [3], in experiment [8], in experiment [4] and in experiment [5] was inactive. For the same compound, the result in [6] was inactive. In addition, the AC50 in experiment [7] was 33.5 µM (active).
Turning to `COC(=O)c1cc(Oc2ccc(Cl)cc2Cl)ccc1[N+](=O)[O-]`, the compound was called inactive in experiment [1], in [3], in [8] and in [5]. For the same compound, the AC50 was 21.3 µM (active) in experiment [2], 5.12 µM (active) in experiment [6] and 10.2 µM (active) in [7].
Take `CCCCOP(=O)(CCCC)OCCCC`: the outcome in experiment [1], in [2], in experiment [3], in experiment [8], in [4] and in [9] was inactive. Besides, the call in experiment [5] and in experiment [7] was inactive. Also, the AC50 in [6] is 6.97 µM (active).
For `CNC(=O)CSP(=O)(OC)OC`, the compound was classed as inactive in [1], in experiment [2], in [3], in experiment [8], in experiment [4] and in [9]. For the same compound, the result in experiment [5], in experiment [6] and in [7] was inactive.
As to `CC(C)O.CC(C)O.OCCN(CCO)CCO.OCCN(CCO)CCO.[Ti]`, the compound was called inactive in experiment [1], in experiment [2], in experiment [3], in experiment [4], in experiment [9] and in experiment [5].
Take `CCOC(=O)CCN(SN(C)C(=O)Oc1cccc2c1OC(C)(C)C2)C(C)C`: the compound was called inactive in experiment [1], in experiment [2], in experiment [3], in experiment [9], in [5] and in [7]. In addition, the AC50 is 184 µM (active) in [8], 142 µM (active) in experiment [4] and 26.5 µM (active) in experiment [6].
With `CC(C)[C@@H](Nc1ccc(C(F)(F)F)cc1Cl)C(=O)OC(C#N)c1cccc(Oc2ccccc2)c1` (stereo not given in full), the compound was called inactive in [1], in experiment [2], in experiment [3], in [8], in experiment [5] and in experiment [7]. The AC50 in experiment [9] was 1.43 µM (active).
For `O=S(=O)(Oc1ccc(Cl)cc1)c1ccc(Cl)cc1`, the result in [1], in experiment [2], in experiment [3], in [8], in [5] and in [7] was inactive. Moreover, the AC50 in experiment [4] is 53.3 µM (active); in experiment [9], 10.8 µM (active); in [6], 5.87 µM (active).
Consider `OC[C@@H](O)[C@H]1O[C@@H]2O[C@H](C(Cl)(Cl)Cl)O[C@@H]2[C@H]1O`, for which the compound was classed as inactive in experiment [1], in experiment [2], in [3], in [4], in [9] and in experiment [5]. In addition, the compound was classed as inactive in experiment [6] and in [7].
`CN(CCCC(O)c1cccnc1)N=O` (stereo not given): the compound was classed as inactive in experiment [1], in experiment [2], in experiment [3], in [8], in experiment [5] and in experiment [6]. In experiment [7], the compound was called inactive.
For `CCCSP(=S)(OCC)Oc1ccc(Cl)cc1Cl` (stereo not given), the result in experiment [1], in [2], in [3], in [8], in experiment [4] and in experiment [9] was inactive. Further, the result in experiment [5] and in experiment [7] was inactive. Also, the AC50 in [6] was 2.72 µM (active).
`O=[N+]([O-])c1cc([As](=O)(O)O)ccc1O`: the compound was called inactive in experiment [1], in experiment [2], in [3], in experiment [8], in experiment [4] and in experiment [5]. Besides, the outcome in experiment [6] and in [7] was inactive.
Regarding `NC(=O)c1ccc(N)nc1`, the result in experiment [1], in [2], in experiment [3], in experiment [8], in experiment [4] and in [5] was inactive. In addition, the compound was called inactive in experiment [6] and in [7].
Turning to `COc1nn(C(=O)NS(=O)(=O)c2ccccc2OC(F)(F)F)c(=O)n1C`, the result in experiment [1], in [2], in [3], in [8], in experiment [4] and in [9] was inactive. In addition, the outcome in experiment [5], in experiment [6] and in experiment [7] was inactive.
`O=S(=O)(c1ccc(Cl)cc1)c1cc(Cl)c(Cl)cc1Cl`: the call in experiment [1], in experiment [2], in [3], in experiment [4], in [9] and in experiment [5] was inactive. For the same compound, the compound was called inactive in [7]. Moreover, the concentration at half-maximal activity (AC50) in experiment [6] is 1.59 µM (active).
`O=C(NC(=O)c1c(F)cccc1F)Nc1cc(Cl)c(F)c(Cl)c1F`: the compound was called inactive in experiment [1], in experiment [2], in [3], in experiment [8], in experiment [4] and in experiment [5]. The call in experiment [7] was inactive. In experiment [6], the concentration at half-maximal activity (AC50) is 20.2 µM (active).
Regarding `CC1CC(=O)O1` (stereo not given), the result in [1], in experiment [3], in experiment [8], in experiment [4], in [5] and in experiment [6] was inactive. Besides, the result in experiment [7] was inactive. Also, the AC50 in experiment [2] was 88 µM (active).
For `Cc1ccc(OP(=O)(Oc2ccc(C)cc2C)Oc2ccc(C)cc2C)c(C)c1`, the outcome in experiment [1], in experiment [2], in experiment [8], in experiment [9], in experiment [5] and in experiment [7] was inactive. Besides, the AC50 in experiment [3] is 25.4 µM (active); in experiment [4], 2.33 µM (active); in experiment [6] it was 0.181 µM (active).
Turning to `COc1ccc(N)cc1`, the result in experiment [1], in experiment [2], in [3], in experiment [5], in [6] and in [7] was inactive. For the same compound, the half-maximal activity concentration (AC50) in experiment [2] was 181 µM (active).
`Cc1cc(C)cc(C)c1`: the compound was called inactive in experiment [1], in [2], in [3], in [8], in experiment [5] and in experiment [6].
As to `c1cc[c]([Sb]([c]2ccccc2)[c]2ccccc2)cc1`, the call in experiment [1], in experiment [2], in [3], in experiment [8], in experiment [4] and in experiment [9] was inactive. The result in [5] and in experiment [7] was inactive. Besides, the AC50 in experiment [6] was 2.1 µM (active).
On to `Nc1cccnc1`, for which the call in [1], in experiment [2], in experiment [3], in experiment [8], in experiment [4] and in [9] was inactive. The call in experiment [5] and in experiment [7] was inactive. Also, the AC50 in experiment [6] was 40.2 µM (active).
